Data as given in PubChem BioAssay (NCI).
This is part of a sample that, as a whole, favours compounds with a hit. Of some 83,000 tested, about 20% had one in any assay.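 Each cell line was grown in a 96-well plate and treated with one concentration of compound for 48 hours. Values below 10 were considered active.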 The source made the active and inactive calls.

Tests used:
Assay in all cases: NCI-60 one-dose screen, 48 h (100 = growth as untreated, 0 = no growth, -100 = all killed)
Settings in all cases: 10 µM
[1] = tested on: HT29 colon
[2] = tested on: SNB-75 CNS
[3] = tested on: SNB-19 CNS
[4] = tested on: U251 CNS
[5] = tested on: PC-3 prostate
[6] = tested on: SK-MEL-5 melanoma
[7] = tested on: UACC-62 melanoma
[8] = tested on: LOX IMVI melanoma
[9] = tested on: SK-MEL-28 melanoma
[10] = tested on: SK-MEL-2 melanoma

Measured: growth

O=C(N/N=C/c1ccccc1)C(Oc1ccccc1)c1ccccc1 (stereo not given)
inactive: [1] 100% | [2] 83.9% | [3] 94.6% | [4] 106% | [5] 90.6% | [6] 93.5% | [7] 74.9% | [8] 90.1% | [9] 93.6% | [10] 120%

COc1ccc(OC)c(NC(=O)c2sc3nc4c(cc3c2N)C(=O)CCC4)c1
inactive: [1] 106% | [2] 87.2% | [3] 82.2% | [4] 94.5% | [5] 80.4% | [6] 66% | [7] 75.3% | [8] 90.8% | [9] 83.7% | [10] 94.1%

Nc1c(C(=O)Nc2cccc(F)c2)sc2nc3c(cc12)C(=O)CCC3
inactive: [1] 16.7% | [2] 24.9% | [3] 48.9% | [4] 32.1% | [5] 20.7% | [6] 43.2% | [7] 43.4% | [8] 46.5% | [9] 49.7% | [10] 43.3%

CCN(CC)CCNc1ccc(CO)c2oc3cc(Cl)ccc3c(=O)c12
inactive: [1] 52.8% | [2] 69.7% | [3] 97% | [4] 79.7% | [5] 77.4% | [6] 53.9% | [7] 73.1% | [8] 70.5% | [9] 97.8% | [10] 128%

CC1(O)CCC2CC3OC3(C)CCC3OC3(C)CCC1C2(C)C (stereo not given)
inactive: [1] 109% | [2] 117% | [3] 89.8% | [4] 96% | [5] 170% | [6] 90.3% | [7] 99.3% | [8] 102% | [9] 121% | [10] 107%

O=[N+]([O-])c1cccc(N=Cc2ccc3c(c2)OCO3)c1
inactive: [1] 105% | [2] 96.7% | [3] 130% | [4] 97.1% | [5] 106% | [6] 111% | [7] 105% | [8] 91.4% | [9] 117% | [10] 98.1%

CC(=O)c1cc(Cl)ccc1O
inactive: [1] 106% | [2] 95.4% | [3] 113% | [4] 107% | [5] 91.1% | [6] 103% | [7] 108% | [8] 102% | [9] 109% | [10] 110%

Clc1ccccc1N=Cc1ccc2c(c1)OCO2
inactive: [1] 96.3% | [2] 95% | [3] 105% | [4] 94.9% | [5] 107% | [6] 107% | [7] 103% | [8] 98.9% | [9] 110% | [10] 108%

CCOC(=O)C(=Cc1ccc(Br)cc1)C(=O)OCC
active: [1] -64% | [4] -46% | [5] -30.4% | [6] -47.9% | [7] -72.6% | [8] -85.7% | [9] -74.5% | [10] -61.5%
inactive: [2] 12.7% | [3] 63.1%

COc1cc(C)ccc1C(=O)c1ccc(C)cc1OC
active: [1] 2.74% | [2] 8.51%
inactive: [3] 43.4% | [4] 18.3% | [5] 17.6% | [6] 25.9% | [7] 42.3% | [8] 31.5% | [9] 58.5% | [10] 17.2%

Cn1c([N+](=O)[O-])cnc1/C=C1\Oc2ccc(Cl)cc2C1=O
active: [1] -10.1% | [3] -10.5% | [4] -18.2% | [5] -17.9% | [6] -92.7% | [7] -74.2% | [8] -57.5% | [9] -22.1% | [10] -42.2%
inactive: [2] 15.7%

CCN(CC)CCCOCCCNc1cc(OC)cc2cccnc12
inactive: [1] 96.1% | [2] 94.7% | [3] 91.4% | [4] 91.5% | [5] 86.6% | [6] 96.4% | [7] 82.1% | [8] 90.2% | [9] 103% | [10] 107%

CCOC(=O)N/N=C\C(C)=N\NC(=O)OCC
inactive: [1] 98% | [2] 92.1% | [3] 98.5% | [4] 92.7% | [5] 93% | [6] 109% | [7] 99.3% | [8] 96.2% | [9] 103% | [10] 111%

Nc1nc(-c2ccccc2Cl)cc(-c2ccc(Cl)cc2Cl)n1
inactive: [1] 36.6% | [2] 30.5% | [3] 78.1% | [4] 65% | [5] 74.2% | [6] 75.2% | [7] 63.1% | [8] 55.4% | [9] 88% | [10] 96.3%
